# Test results as given in the supplement of paper PMC8728848.
# The full list was thinned out, with the strongest signals kept by preference.
# B1: Epa1to9 (Candida glabrata) (protein)
# chain: MGSSHHHHHHSSGLVPRGSHMTSSNDISLASKDPTTFPLGCSPDITTPKKGLSMELYSYDFRKKGSYPCWDAAYLDPNYPRTGYKSHRLLAKVDGVTGNINFYYHATKGCTPQLGHLPASYNYPKPLTMTNFTMLLYGYFRPKVTGFHTFTISADDLLFVNFGAGNAFDCCRRDSSADHFGNYQAYAIWGSKTAKDELTVHLDAGVYYPIRLFYNNRDYHGALSFTFKTESNENTVSDFSEYFFSLDDTEEGCPGLISYD
# Experiments:
# Experiment in all cases: glycan array binding signal (z-score within array); higher = stronger binding
# Conditions in all cases: glycan notation: IUPAC condensed, linker removed
# [1] = target: Fuc(a1-2)Gal(b1-3)GlcNAc(b1-3)Gal(b1-4)Glc
# Method in brief: (§1)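 Glycan array data came from 3228 arrays in the Consortium for Functional Glycomics database, and only arrays with an available protein sequence were kept. Glycan names were put into IUPAC-condensed notation, and columns mapping to the same glycan were averaged. The binding signal is a within-array Z-score, averaged across arrays of one protein sequence run at different concentrations or buffers and across linkers. A negative Z-score can be read as non-binding.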
# Fuc(a1-2)Gal(b1-4)Glc = target: Fuc(a1-2)Gal(b1-4)Glc
# Method in brief: as §1
# [2] = target: Fuc(a1-2)Gal(b1-4)GlcNAc(b1-3)GalNAc
# Method in brief: as §1
# [3] = target: Fuc(a1-2)Gal6S(b1-3)GlcNAc
# Method in brief: as §1
# [4] = target: Fuc(a1-2)[Gal(a1-3)]Gal(b1-4)[Fuc(a1-3)]GlcNAc
# Method in brief: as §1
# [5] = target: Fuc(a1-2)[GalNAc(a1-3)]Gal(b1-3)GalNAc(b1-3)Gal(a1-4)Gal(b1-4)Glc
# Method in brief: as §1
# [6] = target: Fuc(a1-2)[GalNAc(a1-3)]Gal(b1-4)GlcNAc(b1-2)Man(a1-3)[Fuc(a1-2)[GalNAc(a1-3)]Gal(b1-4)GlcNAc(b1-2)Man(a1-6)]Man(b1-4)GlcNAc(b1-4)GlcNAc
# Method in brief: as §1
# [7] = target: Fuc(a1-3)[Gal(b1-4)]GlcNAc(b1-3)GalNAc
# Method in brief: as §1
# [8] = target: Gal(a1-3)Gal(b1-4)GlcNAc(b1-2)Man
# Method in brief: as §1
# Gal(a1-4)GlcNAc = target: Gal(a1-4)GlcNAc
# Method in brief: as §1
# Gal(b1-3)Gal(b1-4)GlcNAc = target: Gal(b1-3)Gal(b1-4)GlcNAc
# Method in brief: as §1
# Gal(b1-3)GalNAc(b1-3)Gal = target: Gal(b1-3)GalNAc(b1-3)Gal
# Method in brief: as §1
# [9] = target: Gal(b1-3)GalNAc(b1-4)Gal(b1-4)Glc
# Method in brief: as §1
# [10] = target: Gal(b1-3)GalNAc(b1-4)[Neu5Ac(a2-3)]Gal(b1-4)Glc
# Method in brief: as §1
# [11] = target: Gal(b1-3)[Neu5Ac(a2-6)]GalNAc
# Method in brief: as §1
# [12] = target: Gal(b1-4)GlcNAc(b1-2)Man(a1-3)[Gal(b1-4)GlcNAc(b1-2)Man(a1-6)]Man(b1-4)GlcNAc(b1-4)GlcNAc
# Method in brief: as §1
# [13] = target: Gal(b1-4)GlcNAc(b1-2)Man(a1-3)[Man(a1-6)]Man(b1-4)GlcNAc(b1-4)GlcNAc
# Method in brief: as §1
# [14] = target: Gal(b1-4)GlcNAc(b1-2)[Gal(b1-4)GlcNAc(b1-6)]Man(a1-6)[Gal(b1-4)GlcNAc(b1-2)Man(a1-3)]Man(b1-4)GlcNAc(b1-4)[Fuc(a1-6)]GlcNAc
# Method in brief: as §1
# [15] = target: Gal(b1-4)GlcNAc(b1-3)Gal(b1-3)GlcNAc
# Method in brief: as §1
# [16] = target: Gal(b1-4)GlcNAc(b1-3)Gal(b1-4)GlcNAc
# Method in brief: as §1
# [17] = target: Gal(b1-4)GlcNAc(b1-3)Gal(b1-4)GlcNAc(b1-3)Gal(b1-4)GlcNAc(b1-3)Gal(b1-4)GlcNAc(b1-3)Gal(b1-4)GlcNAc(b1-2)Man(a1-3)[Gal(b1-4)GlcNAc(b1-3)Gal(b1-4)GlcNAc(b1-3)Gal(b1-4)GlcNAc(b1-3)Gal(b1-4)GlcNAc(b1-3)Gal(b1-4)GlcNAc(b1-2)Man(a1-6)]Man(b1-4)GlcNAc(b1-4)GlcNAc
# Method in brief: as §1
# [18] = target: Gal3S(b1-3)[Fuc(a1-4)]GlcNAc
# Method in brief: as §1
# Gal3S(b1-4)Glc = target: Gal3S(b1-4)Glc
# Method in brief: as §1
# Gal6S(b1-3)GlcNAc6S = target: Gal6S(b1-3)GlcNAc6S
# Method in brief: as §1
# Gal6S(b1-4)Glc = target: Gal6S(b1-4)Glc
# Method in brief: as §1
# Gal6S(b1-4)Glc6S = target: Gal6S(b1-4)Glc6S
# Method in brief: as §1
# Gal6S(b1-4)GlcNAc = target: Gal6S(b1-4)GlcNAc
# Method in brief: as §1
# Gal6S(b1-4)GlcNAc6S = target: Gal6S(b1-4)GlcNAc6S
# Method in brief: as §1
# GalNAc3S(b1-4)GlcNAc3S = target: GalNAc3S(b1-4)GlcNAc3S
# Method in brief: as §1
# GalNAc4S6S(b1-4)GlcNAc = target: GalNAc4S6S(b1-4)GlcNAc
# Method in brief: as §1
# Glc(b1-6)Glc = target: Glc(b1-6)Glc
# Method in brief: as §1
# GlcA(b1-3)Gal = target: GlcA(b1-3)Gal
# Method in brief: as §1
# GlcA(b1-3)GlcNAc = target: GlcA(b1-3)GlcNAc
# Method in brief: as §1
# [19] = target: GlcA3S(b1-3)Gal(b1-4)GlcNAc(b1-3)Gal(b1-4)Glc
# Method in brief: as §1
# [20] = target: GlcNAc(b1-2)Man(a1-3)[GlcNAc(b1-4)][GlcNAc(b1-2)Man(a1-6)]Man(b1-4)GlcNAc(b1-4)[Fuc(a1-6)]GlcNAc
# Method in brief: as §1
# [21] = target: GlcNAc(b1-2)[GlcNAc(b1-4)]Man(a1-3)[GlcNAc(b1-2)Man(a1-6)]Man(b1-4)GlcNAc(b1-4)GlcNAc
# Method in brief: as §1
# [22] = target: GlcNAc(b1-2)[GlcNAc(b1-6)]Man(a1-6)[GlcNAc(b1-2)Man(a1-3)]Man(b1-4)GlcNAc(b1-4)GlcNAc
# Method in brief: as §1
# GlcNAc(b1-3)GalNAc = target: GlcNAc(b1-3)GalNAc
# Method in brief: as §1
# Kdn(a2-3)Gal(b1-3)GalNAc = target: Kdn(a2-3)Gal(b1-3)GalNAc
# Method in brief: as §1
# Man(a1-3)[Man(a1-6)]Man = target: Man(a1-3)[Man(a1-6)]Man
# Method in brief: as §1
# [23] = target: Man(a1-3)[Man(a1-6)]Man(b1-4)GlcNAc(b1-4)[Fuc(a1-6)]GlcNAc
# Method in brief: as §1
# [24] = target: Neu5Ac(a2-3)Gal(b1-3)GlcNAc(b1-2)Man
# Method in brief: as §1
# [25] = target: Neu5Ac(a2-3)Gal(b1-4)GlcNAc(b1-2)Man(a1-3)[Neu5Ac(a2-6)Gal(b1-4)GlcNAc(b1-2)Man(a1-6)]Man(b1-4)GlcNAc(b1-4)GlcNAc
# Method in brief: as §1
# [26] = target: Neu5Ac(a2-3)Gal(b1-4)[Fuc(a1-3)]GlcNAc6S
# Method in brief: as §1
# [27] = target: Neu5Ac(a2-6)Gal(b1-4)GlcNAc(b1-2)Man(a1-3)[Gal(b1-4)GlcNAc(b1-2)Man(a1-6)]Man(b1-4)GlcNAc(b1-4)GlcNAc
# Method in brief: as §1
# [28] = target: Neu5Ac(a2-6)Gal(b1-4)GlcNAc(b1-3)Gal(b1-4)GlcNAc(b1-3)Gal(b1-4)GlcNAc(b1-2)Man(a1-3)[Neu5Ac(a2-6)Gal(b1-4)GlcNAc(b1-3)Gal(b1-4)GlcNAc(b1-3)Gal(b1-4)GlcNAc(b1-2)Man(a1-6)]GalNAc
# Method in brief: as §1
# Neu5Ac(a2-6)GalNAc = target: Neu5Ac(a2-6)GalNAc
# Method in brief: as §1
# Neu5Ac(b2-6)GalNAc = target: Neu5Ac(b2-6)GalNAc
# Method in brief: as §1
# [29] = target: Neu5Gc(a2-8)Neu5Ac(a2-3)Gal(b1-4)GlcNAc
# Method in brief: as §1
binder,measurement,setting,value
B1,glycan array binding signal (z-score),[1],-0.354
same,glycan array binding signal (z-score),Fuc(a1-2)Gal(b1-4)Glc,-0.307
same,glycan array binding signal (z-score),[2],-0.34
same,glycan array binding signal (z-score),[3],0.035
same,glycan array binding signal (z-score),[4],-0.276
same,glycan array binding signal (z-score),[5],-0.349
same,glycan array binding signal (z-score),[6],-0.318
same,glycan array binding signal (z-score),[7],-0.293
same,glycan array binding signal (z-score),[8],0.008
same,glycan array binding signal (z-score),Gal(a1-4)GlcNAc,1.94
same,glycan array binding signal (z-score),Gal(b1-3)Gal(b1-4)GlcNAc,4.22
same,glycan array binding signal (z-score),Gal(b1-3)GalNAc(b1-3)Gal,3.67
same,glycan array binding signal (z-score),[9],4.67
same,glycan array binding signal (z-score),[10],2.83
same,glycan array binding signal (z-score),[11],4.47
same,glycan array binding signal (z-score),[12],1.17
same,glycan array binding signal (z-score),[13],-0.161
same,glycan array binding signal (z-score),[14],3.13
same,glycan array binding signal (z-score),[15],-0.107
same,glycan array binding signal (z-score),[16],-0.064
same,glycan array binding signal (z-score),[17],0.122
same,glycan array binding signal (z-score),[18],-0.345
same,glycan array binding signal (z-score),Gal3S(b1-4)Glc,-0.283
same,glycan array binding signal (z-score),Gal6S(b1-3)GlcNAc6S,4.86
same,glycan array binding signal (z-score),Gal6S(b1-4)Glc,5.05
same,glycan array binding signal (z-score),Gal6S(b1-4)Glc6S,7.26
same,glycan array binding signal (z-score),Gal6S(b1-4)GlcNAc,4.98
same,glycan array binding signal (z-score),Gal6S(b1-4)GlcNAc6S,10.6
same,glycan array binding signal (z-score),GalNAc3S(b1-4)GlcNAc3S,-0.353
same,glycan array binding signal (z-score),GalNAc4S6S(b1-4)GlcNAc,-0.346
same,glycan array binding signal (z-score),Glc(b1-6)Glc,-0.333
same,glycan array binding signal (z-score),GlcA(b1-3)Gal,-0.315
same,glycan array binding signal (z-score),GlcA(b1-3)GlcNAc,-0.346
same,glycan array binding signal (z-score),[19],-0.35
same,glycan array binding signal (z-score),[20],-0.354
same,glycan array binding signal (z-score),[21],-0.295
same,glycan array binding signal (z-score),[22],-0.344
same,glycan array binding signal (z-score),GlcNAc(b1-3)GalNAc,-0.352
same,glycan array binding signal (z-score),Kdn(a2-3)Gal(b1-3)GalNAc,-0.38
same,glycan array binding signal (z-score),Man(a1-3)[Man(a1-6)]Man,-0.287
same,glycan array binding signal (z-score),[23],-0.339
same,glycan array binding signal (z-score),[24],-0.33
same,glycan array binding signal (z-score),[25],-0.322
same,glycan array binding signal (z-score),[26],-0.36
same,glycan array binding signal (z-score),[27],-0.246
same,glycan array binding signal (z-score),[28],-0.309
same,glycan array binding signal (z-score),Neu5Ac(a2-6)GalNAc,-0.343
same,glycan array binding signal (z-score),Neu5Ac(b2-6)GalNAc,-0.346
same,glycan array binding signal (z-score),[29],-0.338
